# Experimental data reported in publication PMC7862700, “An all-to-all approach to the identification of sequence-specific readers for epigenetic DNA modifications on cytosine”.
# How the values were obtained:
# Assay in all cases: DAPPL (digital affinity profiling via proximity ligation, sequencing); 10 mM Tris-HCl pH 7.5, 50 mM NaCl, 1 mM DTT, 4% glycerol, room temperature, 30 min; GST-TFs on glutathione beads, 16-mer random dsDNA library, 0.1% formaldehyde crosslink after washing; high values mean tight binding
# FEV = molecular target: T1, FEV (Homo sapiens, UniProt Q99581 1-238); details: protein: recombinant; tags: N-terminal GST; dsDNA, one strand shown
# T1 sequence: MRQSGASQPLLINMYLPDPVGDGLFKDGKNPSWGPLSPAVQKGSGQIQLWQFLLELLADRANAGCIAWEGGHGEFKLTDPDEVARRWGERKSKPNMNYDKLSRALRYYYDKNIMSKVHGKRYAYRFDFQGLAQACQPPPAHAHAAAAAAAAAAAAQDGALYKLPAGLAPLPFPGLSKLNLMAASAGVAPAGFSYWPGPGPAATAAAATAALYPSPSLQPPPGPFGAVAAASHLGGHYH
# Method in brief: (§1)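 Binding signal is defined as a hexamer's read frequency for one factor over its frequency for the tag-only sample. To obtain reads, GST-fused human transcription factors were expressed in yeast, captured on glutathione beads, barcoded with DNA and pooled with that sample. Pools met 200 nmole of a 16-mer random double-stranded DNA library in Tris/NaCl/DTT/glycerol buffer for 30 min at room temperature before washing, 0.1% formaldehyde crosslinking, proximity ligation (BsaI/T4 ligase, 1 h, 37 °C), PCR and Illumina NextSeq500 sequencing.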
# ETV5 = ETV5 (Homo sapiens, UniProt P41161 1-510); details: protein: recombinant; tags: N-terminal GST; dsDNA, one strand shown
# Chain of ETV5 (P41161 whole entry): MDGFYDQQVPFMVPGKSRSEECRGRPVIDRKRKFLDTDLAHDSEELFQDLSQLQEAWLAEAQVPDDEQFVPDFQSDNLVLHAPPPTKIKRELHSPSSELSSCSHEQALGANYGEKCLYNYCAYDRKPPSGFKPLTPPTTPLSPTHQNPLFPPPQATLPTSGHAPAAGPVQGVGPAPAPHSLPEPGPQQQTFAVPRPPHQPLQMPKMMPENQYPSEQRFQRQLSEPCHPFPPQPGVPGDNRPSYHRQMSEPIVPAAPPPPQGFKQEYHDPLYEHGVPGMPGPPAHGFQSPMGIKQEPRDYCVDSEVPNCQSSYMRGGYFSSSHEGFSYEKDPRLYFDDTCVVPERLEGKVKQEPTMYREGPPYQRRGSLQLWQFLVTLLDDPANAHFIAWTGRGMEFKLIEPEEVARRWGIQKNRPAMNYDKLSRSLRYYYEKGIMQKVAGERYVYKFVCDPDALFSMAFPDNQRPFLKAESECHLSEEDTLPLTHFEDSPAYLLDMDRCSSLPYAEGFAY
# Method in brief: as §1
# HSF1 = HSF1 (Homo sapiens, UniProt Q00613 1-529); details: protein: recombinant; tags: N-terminal GST; chain copies: 3; dsDNA, one strand shown
# Chain of HSF1 (Q00613 whole entry): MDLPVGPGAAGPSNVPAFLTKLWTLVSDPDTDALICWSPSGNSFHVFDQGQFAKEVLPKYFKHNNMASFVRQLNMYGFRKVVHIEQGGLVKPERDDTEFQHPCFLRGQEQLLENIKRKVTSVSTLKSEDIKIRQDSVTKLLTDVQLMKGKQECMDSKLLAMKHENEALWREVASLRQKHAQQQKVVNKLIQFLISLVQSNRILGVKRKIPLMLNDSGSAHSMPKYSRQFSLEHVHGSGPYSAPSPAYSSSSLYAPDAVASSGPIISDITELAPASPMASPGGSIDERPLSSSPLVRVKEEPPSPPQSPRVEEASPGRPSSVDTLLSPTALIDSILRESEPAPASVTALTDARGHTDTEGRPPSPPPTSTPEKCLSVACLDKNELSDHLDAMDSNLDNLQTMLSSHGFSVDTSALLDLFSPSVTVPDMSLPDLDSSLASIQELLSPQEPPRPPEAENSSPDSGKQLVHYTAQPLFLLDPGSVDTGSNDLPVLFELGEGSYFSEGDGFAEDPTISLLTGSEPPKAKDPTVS
# Method in brief: as §1
# SPIC = molecular target: T2, SPIC (Homo sapiens, UniProt Q8N5J4 1-248); details: protein: recombinant; tags: N-terminal GST; dsDNA, one strand shown
# T2 sequence: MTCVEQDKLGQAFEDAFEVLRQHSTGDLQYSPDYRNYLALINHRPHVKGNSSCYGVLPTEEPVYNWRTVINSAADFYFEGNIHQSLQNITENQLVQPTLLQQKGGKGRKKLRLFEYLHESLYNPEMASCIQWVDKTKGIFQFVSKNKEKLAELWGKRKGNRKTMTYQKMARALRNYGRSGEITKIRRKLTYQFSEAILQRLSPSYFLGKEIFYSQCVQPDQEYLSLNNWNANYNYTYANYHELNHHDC
# Method in brief: as §1
# ELF4 = ELF4 (Homo sapiens, UniProt Q99607 1-663); details: protein: recombinant; tags: N-terminal GST; dsDNA, one strand shown
# Chain of ELF4 (Q99607 whole entry): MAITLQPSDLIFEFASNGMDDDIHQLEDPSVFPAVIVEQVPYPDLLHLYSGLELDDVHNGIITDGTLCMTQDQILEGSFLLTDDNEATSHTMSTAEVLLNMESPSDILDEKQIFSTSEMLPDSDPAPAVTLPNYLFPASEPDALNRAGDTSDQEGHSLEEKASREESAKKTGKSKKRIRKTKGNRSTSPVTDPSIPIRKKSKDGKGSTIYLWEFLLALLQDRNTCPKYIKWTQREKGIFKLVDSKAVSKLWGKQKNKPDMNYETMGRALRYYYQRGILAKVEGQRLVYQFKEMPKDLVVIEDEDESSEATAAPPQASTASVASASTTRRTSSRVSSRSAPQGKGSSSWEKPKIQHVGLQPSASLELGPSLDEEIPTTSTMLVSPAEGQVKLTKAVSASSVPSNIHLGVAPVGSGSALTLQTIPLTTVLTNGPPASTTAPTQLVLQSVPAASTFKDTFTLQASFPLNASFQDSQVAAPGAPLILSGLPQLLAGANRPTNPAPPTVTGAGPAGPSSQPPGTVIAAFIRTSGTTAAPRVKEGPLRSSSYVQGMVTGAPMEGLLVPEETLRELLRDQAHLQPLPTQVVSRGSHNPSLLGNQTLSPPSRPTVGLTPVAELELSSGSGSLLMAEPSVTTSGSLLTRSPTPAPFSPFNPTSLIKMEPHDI
# Method in brief: as §1
# ELK4 = molecular target: T3, ELK4 (Homo sapiens, UniProt P28324-2 1-405); details: protein: recombinant; tags: N-terminal GST; dsDNA, one strand shown
# T3 sequence: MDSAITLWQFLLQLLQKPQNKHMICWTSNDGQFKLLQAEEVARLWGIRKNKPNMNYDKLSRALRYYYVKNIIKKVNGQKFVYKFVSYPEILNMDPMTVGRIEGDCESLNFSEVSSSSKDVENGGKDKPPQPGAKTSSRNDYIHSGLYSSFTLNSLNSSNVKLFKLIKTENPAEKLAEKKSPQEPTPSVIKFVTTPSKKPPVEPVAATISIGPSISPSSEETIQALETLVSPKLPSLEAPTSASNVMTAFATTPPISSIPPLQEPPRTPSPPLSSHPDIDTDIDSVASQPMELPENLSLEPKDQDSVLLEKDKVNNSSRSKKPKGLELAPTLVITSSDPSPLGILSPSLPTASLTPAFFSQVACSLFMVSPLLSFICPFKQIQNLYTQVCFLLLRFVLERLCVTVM
# Method in brief: as §1
# ETV2 = molecular target: T4, ETV2 (Homo sapiens, UniProt O00321 1-342); details: protein: recombinant; tags: N-terminal GST; dsDNA, one strand shown
# T4 sequence: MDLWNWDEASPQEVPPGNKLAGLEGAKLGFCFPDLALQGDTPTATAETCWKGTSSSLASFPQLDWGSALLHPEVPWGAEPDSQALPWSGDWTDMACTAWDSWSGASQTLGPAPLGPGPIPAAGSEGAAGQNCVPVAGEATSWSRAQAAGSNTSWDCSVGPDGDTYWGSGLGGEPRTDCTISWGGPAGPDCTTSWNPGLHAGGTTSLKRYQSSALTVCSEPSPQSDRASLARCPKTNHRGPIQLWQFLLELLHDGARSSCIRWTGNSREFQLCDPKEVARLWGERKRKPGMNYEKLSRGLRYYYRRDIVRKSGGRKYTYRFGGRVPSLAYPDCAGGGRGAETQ
# Method in brief: as §1
# ELF3 = molecular target: T5, ELF3 (Homo sapiens, UniProt P78545 1-371); details: protein: recombinant; tags: N-terminal GST; dsDNA, one strand shown
# T5 sequence: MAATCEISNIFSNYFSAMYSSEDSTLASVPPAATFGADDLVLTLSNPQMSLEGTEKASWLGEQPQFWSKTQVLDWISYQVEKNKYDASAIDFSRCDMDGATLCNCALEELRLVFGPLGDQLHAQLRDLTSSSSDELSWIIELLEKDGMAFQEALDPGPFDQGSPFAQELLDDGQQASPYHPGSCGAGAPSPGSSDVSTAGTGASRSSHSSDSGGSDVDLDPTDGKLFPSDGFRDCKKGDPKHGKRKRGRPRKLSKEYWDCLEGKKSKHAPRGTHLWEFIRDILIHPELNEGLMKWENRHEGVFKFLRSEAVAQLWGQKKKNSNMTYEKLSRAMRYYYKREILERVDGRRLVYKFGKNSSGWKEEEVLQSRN
# Method in brief: as §1
# CRX = CRX (Homo sapiens, UniProt O43186 1-299); details: protein: recombinant; tags: N-terminal GST; dsDNA, one strand shown
# Chain of CRX (O43186 whole entry): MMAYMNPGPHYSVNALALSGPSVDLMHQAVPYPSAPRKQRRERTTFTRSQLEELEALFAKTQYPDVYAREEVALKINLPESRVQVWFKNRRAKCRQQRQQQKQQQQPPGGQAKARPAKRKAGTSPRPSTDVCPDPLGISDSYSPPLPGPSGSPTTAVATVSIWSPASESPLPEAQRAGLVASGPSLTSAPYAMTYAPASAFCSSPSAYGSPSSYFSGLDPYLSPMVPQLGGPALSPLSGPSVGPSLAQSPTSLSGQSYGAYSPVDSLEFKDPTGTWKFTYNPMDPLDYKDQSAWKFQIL
# Method in brief: as §1
# ETV1 = ETV1 (Homo sapiens, UniProt P50549 1-477); details: protein: recombinant; tags: N-terminal GST; dsDNA, one strand shown
# Chain of ETV1 (P50549 whole entry): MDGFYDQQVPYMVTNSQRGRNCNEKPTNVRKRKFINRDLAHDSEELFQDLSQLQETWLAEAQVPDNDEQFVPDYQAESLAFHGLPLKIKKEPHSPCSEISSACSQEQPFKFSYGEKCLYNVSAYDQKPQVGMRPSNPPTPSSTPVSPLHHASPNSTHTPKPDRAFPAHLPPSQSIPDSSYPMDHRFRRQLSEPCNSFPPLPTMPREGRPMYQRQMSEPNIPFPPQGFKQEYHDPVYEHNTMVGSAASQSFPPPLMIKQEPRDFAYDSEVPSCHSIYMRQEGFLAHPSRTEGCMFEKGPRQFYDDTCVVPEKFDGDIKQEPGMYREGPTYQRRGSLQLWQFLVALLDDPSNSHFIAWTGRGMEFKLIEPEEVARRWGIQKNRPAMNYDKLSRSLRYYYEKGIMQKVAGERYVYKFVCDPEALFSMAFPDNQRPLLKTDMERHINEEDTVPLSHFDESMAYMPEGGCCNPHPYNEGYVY
# Method in brief: as §1
# ERF = molecular target: T6, ERF (Homo sapiens, UniProt P50548 1-548); details: protein: recombinant; tags: N-terminal GST; dsDNA, one strand shown
# T6 sequence: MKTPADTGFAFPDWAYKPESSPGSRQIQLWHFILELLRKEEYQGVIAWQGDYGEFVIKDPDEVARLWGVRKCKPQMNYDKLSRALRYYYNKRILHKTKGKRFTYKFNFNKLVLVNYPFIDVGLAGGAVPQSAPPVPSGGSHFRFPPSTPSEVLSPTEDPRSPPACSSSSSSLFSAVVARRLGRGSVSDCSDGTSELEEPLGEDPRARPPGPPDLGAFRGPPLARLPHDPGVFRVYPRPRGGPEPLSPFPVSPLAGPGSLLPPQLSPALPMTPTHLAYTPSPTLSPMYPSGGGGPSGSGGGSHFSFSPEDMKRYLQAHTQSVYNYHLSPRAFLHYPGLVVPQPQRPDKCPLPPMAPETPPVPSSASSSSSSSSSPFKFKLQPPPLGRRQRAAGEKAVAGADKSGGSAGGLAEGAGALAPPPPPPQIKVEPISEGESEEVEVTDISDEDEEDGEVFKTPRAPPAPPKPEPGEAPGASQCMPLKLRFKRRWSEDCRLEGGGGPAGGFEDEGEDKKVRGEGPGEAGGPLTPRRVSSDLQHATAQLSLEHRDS
# Method in brief: as §1
# ETV3L = molecular target: T7, ETV3L (Homo sapiens, UniProt Q6ZN32 1-361); details: protein: recombinant; tags: N-terminal GST; dsDNA, one strand shown
# T7 sequence: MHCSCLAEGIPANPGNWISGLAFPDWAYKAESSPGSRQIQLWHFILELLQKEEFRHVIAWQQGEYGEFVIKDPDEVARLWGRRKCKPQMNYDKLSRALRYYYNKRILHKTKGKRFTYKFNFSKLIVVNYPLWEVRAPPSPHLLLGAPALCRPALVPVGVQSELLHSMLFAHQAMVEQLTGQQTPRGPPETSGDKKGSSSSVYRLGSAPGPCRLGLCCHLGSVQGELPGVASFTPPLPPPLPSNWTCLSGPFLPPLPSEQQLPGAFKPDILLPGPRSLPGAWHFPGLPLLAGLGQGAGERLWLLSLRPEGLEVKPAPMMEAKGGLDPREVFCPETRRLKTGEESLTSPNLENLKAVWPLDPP
# Method in brief: as §1
# ETS2 = molecular target: T8, ETS2 (Homo sapiens, UniProt P15036 1-469); details: protein: recombinant; tags: N-terminal GST; dsDNA, one strand shown
# T8 sequence: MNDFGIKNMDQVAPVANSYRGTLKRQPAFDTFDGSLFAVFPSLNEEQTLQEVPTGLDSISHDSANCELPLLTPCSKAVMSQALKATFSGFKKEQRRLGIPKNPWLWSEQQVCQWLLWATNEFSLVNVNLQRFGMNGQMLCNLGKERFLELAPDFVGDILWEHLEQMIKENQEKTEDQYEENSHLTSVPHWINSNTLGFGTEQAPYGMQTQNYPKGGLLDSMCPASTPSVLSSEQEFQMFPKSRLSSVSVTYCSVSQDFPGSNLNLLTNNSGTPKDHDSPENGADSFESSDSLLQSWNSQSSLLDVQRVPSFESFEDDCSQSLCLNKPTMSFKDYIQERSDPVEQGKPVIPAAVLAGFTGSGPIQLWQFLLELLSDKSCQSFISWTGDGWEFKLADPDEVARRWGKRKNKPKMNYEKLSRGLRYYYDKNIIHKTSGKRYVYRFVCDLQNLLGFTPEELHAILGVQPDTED
# Method in brief: as §1
# SPDEF = molecular target: T9, SPDEF (Homo sapiens, UniProt O95238 1-335); details: protein: recombinant; tags: N-terminal GST; dsDNA, one strand shown
# T9 sequence: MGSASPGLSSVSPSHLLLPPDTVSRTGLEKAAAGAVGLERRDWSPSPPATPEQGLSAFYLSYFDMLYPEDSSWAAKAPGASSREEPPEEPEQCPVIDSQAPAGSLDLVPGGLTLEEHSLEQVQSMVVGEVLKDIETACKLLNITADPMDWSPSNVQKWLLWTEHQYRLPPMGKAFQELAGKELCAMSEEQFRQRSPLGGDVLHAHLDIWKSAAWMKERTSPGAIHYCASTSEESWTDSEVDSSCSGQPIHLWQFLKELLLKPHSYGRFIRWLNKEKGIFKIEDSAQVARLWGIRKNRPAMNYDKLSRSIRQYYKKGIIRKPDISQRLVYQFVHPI
# Method in brief: as §1
# ETV7 = molecular target: T10, ETV7 (Homo sapiens, UniProt Q9Y603 1-341); details: protein: recombinant; tags: N-terminal GST; dsDNA, one strand shown
# T10 sequence: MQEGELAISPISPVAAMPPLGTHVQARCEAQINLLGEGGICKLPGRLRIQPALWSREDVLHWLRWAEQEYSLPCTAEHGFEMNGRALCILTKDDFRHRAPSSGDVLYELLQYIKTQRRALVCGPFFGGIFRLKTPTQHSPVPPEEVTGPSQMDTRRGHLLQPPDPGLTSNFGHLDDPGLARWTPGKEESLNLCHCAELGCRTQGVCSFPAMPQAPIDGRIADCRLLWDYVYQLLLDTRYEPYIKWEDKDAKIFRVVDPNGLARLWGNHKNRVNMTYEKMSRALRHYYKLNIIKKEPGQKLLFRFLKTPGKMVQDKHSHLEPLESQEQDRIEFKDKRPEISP
# Method in brief: as §1
# ELF5 = molecular target: T11, ELF5 (Homo sapiens, UniProt Q9UKW6-2 1-255); details: protein: recombinant; tags: N-terminal GST; dsDNA, one strand shown
# T11 sequence: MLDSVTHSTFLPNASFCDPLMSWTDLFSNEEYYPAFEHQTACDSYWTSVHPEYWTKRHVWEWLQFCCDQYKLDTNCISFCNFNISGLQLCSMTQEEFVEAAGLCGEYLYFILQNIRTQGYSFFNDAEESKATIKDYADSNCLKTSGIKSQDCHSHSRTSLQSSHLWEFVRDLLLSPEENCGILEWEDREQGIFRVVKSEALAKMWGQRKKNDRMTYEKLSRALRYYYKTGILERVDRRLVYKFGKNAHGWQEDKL
# Method in brief: as §1
# ETV3 = molecular target: T12, ETV3 (Homo sapiens, UniProt P41162-2 1-143); details: protein: recombinant; tags: N-terminal GST; dsDNA, one strand shown
# T12 sequence: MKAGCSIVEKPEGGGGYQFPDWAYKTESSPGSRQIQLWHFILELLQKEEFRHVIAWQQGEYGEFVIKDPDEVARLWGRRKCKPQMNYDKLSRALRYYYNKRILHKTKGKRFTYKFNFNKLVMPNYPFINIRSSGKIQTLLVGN
# Method in brief: as §1
# ETV6 = ETV6 (Homo sapiens, UniProt P41212 1-452); details: protein: recombinant; tags: N-terminal GST; dsDNA, one strand shown
# Chain of ETV6 (P41212 whole entry): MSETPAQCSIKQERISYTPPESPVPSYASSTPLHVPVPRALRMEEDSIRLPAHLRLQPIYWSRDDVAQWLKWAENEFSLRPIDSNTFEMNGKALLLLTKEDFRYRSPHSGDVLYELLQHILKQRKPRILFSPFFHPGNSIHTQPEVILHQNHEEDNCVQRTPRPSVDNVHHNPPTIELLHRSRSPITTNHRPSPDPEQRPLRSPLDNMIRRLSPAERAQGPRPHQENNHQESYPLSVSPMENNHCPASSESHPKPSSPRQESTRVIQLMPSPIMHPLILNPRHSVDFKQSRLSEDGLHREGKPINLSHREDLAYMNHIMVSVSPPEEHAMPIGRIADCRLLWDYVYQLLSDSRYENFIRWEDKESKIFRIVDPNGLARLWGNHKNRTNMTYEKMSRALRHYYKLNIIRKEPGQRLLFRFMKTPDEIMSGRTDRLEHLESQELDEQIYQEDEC
# Method in brief: as §1
sequence,measurement,setting,value
ACATCC,binding signal,FEV,"3.7 fold enrichment (6-mer frequency, TF over GST control)"
same,binding signal,ETV5,"2.77 fold enrichment (6-mer frequency, TF over GST control)"
same,binding signal,HSF1,"1.06 fold enrichment (6-mer frequency, TF over GST control)"
same,binding signal,SPIC,"2.43 fold enrichment (6-mer frequency, TF over GST control)"
same,binding signal,ELF4,"2.28 fold enrichment (6-mer frequency, TF over GST control)"
same,binding signal,ELK4,"2.29 fold enrichment (6-mer frequency, TF over GST control)"
same,binding signal,ETV2,"2.61 fold enrichment (6-mer frequency, TF over GST control)"
same,binding signal,ELF3,"2.38 fold enrichment (6-mer frequency, TF over GST control)"
same,binding signal,CRX,"1.05 fold enrichment (6-mer frequency, TF over GST control)"
same,binding signal,ETV1,"2.66 fold enrichment (6-mer frequency, TF over GST control)"
same,binding signal,ERF,"2.41 fold enrichment (6-mer frequency, TF over GST control)"
same,binding signal,ETV3L,"2.46 fold enrichment (6-mer frequency, TF over GST control)"
same,binding signal,ETS2,"2.68 fold enrichment (6-mer frequency, TF over GST control)"
same,binding signal,SPDEF,"5.32 fold enrichment (6-mer frequency, TF over GST control)"
same,binding signal,ETV7,"2.28 fold enrichment (6-mer frequency, TF over GST control)"
same,binding signal,ELF5,"3.25 fold enrichment (6-mer frequency, TF over GST control)"
same,binding signal,ETV3,"2.88 fold enrichment (6-mer frequency, TF over GST control)"
same,binding signal,ETV6,"2.49 fold enrichment (6-mer frequency, TF over GST control)"
